Measurements taken from PubChem BioAssay.
Active and inactive are the calls of the source.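 How the source made its calls, unless noted: active means inhibition above 20% together with a positive visual image hit; inconclusive means visual image hit but inhibition not above 20%; inactive means no visual image hit.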

Assay: inhibitors of TNFa-induced NFkB p65 translocation, primary screen, imaging, HUVEC, MLSMR starter and 10KST1 sets (AID 438);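 further: compound added about 3h40 before a 20 min TNFalpha stimulation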;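 on inhibition: signal is the nuclear over cytoplasmic p65 intensity ratio per well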
Conditions: HUVEC TNFa-induced p65 nuclear translocation; cell count: measured here: nuclei count (cytotoxicity indicator), at 2.08 µM; inhibition: at 2 µM, stronger effect = higher value, 0% TNFa-plus-vehicle, 100% no-TNFa wells

Row | Compound | inhibition | cell count
1 | O=C1CCC(C(=O)N(Cc2ccco2)C2(C(=O)NC3CCCC3)CCCCC2)N1 (stereo unspecified) | -6.8% (inactive) | 428
2 | O=C(NC1CCCCCCC1)C1CCN(c2nc3ccccc3o2)CC1 | -10.2% (inactive) | 737
3 | COc1ccccc1N1CCN(c2cc(N3CCCC3)nc(C)n2)CC1 | 7.3% (inactive) | 310
4 | CCN(CC(=O)Nc1ccc2c(c1)OCCO2)Cc1cc(=O)oc2cc(C)c(C)cc12 | -9.6% (inactive) | 337
5 | Cc1ccc2cc(C(c3nnnn3C3CCCC3)N3CCN(c4ccc(F)cc4)CC3)c(=O)[nH]c2c1 (stereo unspecified) | 7.2% (inactive) | 586
6 | COc1ccccc1N1CCN(C(=O)c2cc(-c3ccc(Cl)c(Cl)c3)on2)CC1 | 5.1% (inactive) | 430
7 | COC(=O)c1sc(S(=O)(=O)N2CCN(c3ccccc3)CC2)c(C(=O)OC)c1C | 3.6% (inactive) | 394
8 | Cc1cc(NC(=O)CSc2nc(C3CCCCC3)nc3ccccc23)no1 | -4.4% (inactive) | 725
9 | COc1ccc(Cl)c(NC(=O)NCCN2CCN(c3ccccc3)CC2)c1 | 1.8% (inactive) | 410
10 | Cc1ccc(S(=O)(=O)N2CCN(C(=O)N3CCOCC3)C2c2ccc(N(C)C)cc2)cc1 (stereo unspecified) | -0.5% (inactive) | 377
11 | CCOC(=O)c1c(N)c(C#N)nn1-c1ccccc1C(=O)OC | -3.6% (inactive) | 516
12 | Cc1cc(C)n(C(C)n2nc(C)cc2C)n1 | 4.3% (inactive) | 367
13 | CCCCCCn1c(CN2CCCC(C)C2)nc2c1c(=O)n(C)c(=O)n2C (stereo unspecified) | -3.8% (inactive) | 302
14 | Cc1cccc(NC(=O)c2ccc(S(=O)(=O)N(C)C)cc2)n1 | -5.5% (inactive) | 290
15 | Cn1cnnc1Sc1nc2c(c(=O)n(C)c(=O)n2C)n1Cc1ccccc1Cl | 7.7% (inactive) | 376
16 | COC(=O)Nc1ccc(S(=O)(=O)N2CCCCCC2)cc1 | -2.5% (inactive) | 336
17 | Cc1cc(=O)c2n(Cc3ccccc3Cl)nc[n+]2[nH]1 | 6% (inactive) | 800
18 | Cn1c(=O)[nH]c(=O)c2c1nc(Br)n2CCCSc1nc2ccccc2o1 | -2.9% (inactive) | 588
19 | Cc1ccc(C(=O)Nc2c(C(=O)N3CCOCC3)cnn2-c2ccccc2)cc1 | 5.4% (inactive) | 354
20 | COc1ccc(C(=O)NCCC(C)C)cc1S(=O)(=O)N1CCOCC1 | -32.8% (inactive) | 229

Row | Compound | inhibition | cell count
21 | O=C(NC1=NCCS1)c1ccc2c(c1)C(=O)N(Cc1ccco1)C2=O | 0% (inactive) | 447
22 | CCN(C(=O)c1cccs1)c1nnc(-c2ccncc2)s1 | -7.1% (inactive) | 737
23 | O=C(c1nn2cccnc2c1Cl)N1CCN(c2ccccc2)CC1 | 3.6% (inactive) | 344
24 | CC12CCC(C(=O)N3CCN(C(=O)C45CCC(C)(C(=O)O4)C5(C)C)CC3)(OC1=O)C2(C)C | -8.7% (inactive) | 575
25 | CSc1nnc(-c2ccccc2)n1C | -13.1% (inactive) | 645
26 | O=C(COC(=O)c1ccccc1C(=O)c1ccccc1)c1ccco1 | 7.4% (inactive) | 327
27 | CN(CC(=O)Nc1cccnc1)S(=O)(=O)c1cc(Cl)ccc1Cl | 12.5% (inactive) | 448
28 | O=C(CSc1n[nH]c(=O)[nH]c1=O)c1ccccc1 | -5.6% (inactive) | 486
29 | O=C(NCCCN1CCN(c2cccc(Cl)c2)CC1)c1ccc(N2CCCC2=O)cc1 | -10% (inactive) | 763
30 | CCN1C(=O)/C(=C/N(C)c2ccccc2)OC1=S | -12.2% (inactive) | 592
31 | Cc1nnc(SCC(=O)NCc2ccc3c(c2)OCO3)s1 | 3.1% (inactive) | 418
32 | Cc1cccc(NC(=O)CCCCCN2C(=O)c3ccccc3C2=O)n1 | -4.8% (inactive) | 495
33 | COc1ccc(-n2nc3cc(C)c(N)c(Br)c3n2)cc1 | -6.8% (inactive) | 336
34 | Cc1ccc(S(=O)(=O)N(CC(=O)N2CCC(C(N)=O)CC2)Cc2ccc(F)cc2)cc1 | 3.5% (inactive) | 473
35 | Cc1ccc(-n2c(C)cc3c2CCCC3=O)cc1 | 2.4% (inactive) | 313
36 | CC1CCCCC1NC(=O)COc1ccc(-n2cnnn2)cc1 (stereo unspecified) | 6.8% (inactive) | 508
37 | CSc1ccccc1NC(=O)CN(c1ccccc1)S(=O)(=O)N(C)C | -0.8% (inactive) | 429
38 | O=C(C1CCCO1)N1CCN(S(=O)(=O)c2ccccc2)CC1 (stereo unspecified) | 4% (inactive) | 328
39 | O=C(Nc1ccc2oc(=O)ccc2c1)c1cccnc1 | 7.5% (inactive) | 423

Assay: inhibitors of mutant huntingtin aggregation, primary screen, imaging, exon1htt(103Q)mCFP cells, high-content imaging (AID 483;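 active means visual image review flags a hit and inhibition of aggregation exceeds 20%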;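 further: compound exposure lasted 3 days before fixation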;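 on nuclei count: percent of the per-plate median nuclei count of sample wells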)
Conditions: exon1htt(103Q)mCFP cell line, aggregate imaging, at 2 µM; inhibition of aggregation: stronger effect = higher value; nuclei count: measured here: cell count, toxicity

Row | Compound | inhibition of aggregation | nuclei count [%]
40 | O=C1CCC(C(=O)N(Cc2ccco2)C2(C(=O)NC3CCCC3)CCCCC2)N1 (stereo unspecified) | -16.4% (inactive) | 116
41 | O=C(NC1CCCCCCC1)C1CCN(c2nc3ccccc3o2)CC1 | 9.4% (inactive) | 94.8
42 | COc1ccccc1N1CCN(c2cc(N3CCCC3)nc(C)n2)CC1 | 0% (inactive) | 102
43 | CCN(CC(=O)Nc1ccc2c(c1)OCCO2)Cc1cc(=O)oc2cc(C)c(C)cc12 | 8.8% (inactive) | 96.4
44 | Cc1ccc2cc(C(c3nnnn3C3CCCC3)N3CCN(c4ccc(F)cc4)CC3)c(=O)[nH]c2c1 (stereo unspecified) | -4.3% (inactive) | 99.8
45 | COc1ccccc1N1CCN(C(=O)c2cc(-c3ccc(Cl)c(Cl)c3)on2)CC1 | -5.8% (inactive) | 97.3
46 | COC(=O)c1sc(S(=O)(=O)N2CCN(c3ccccc3)CC2)c(C(=O)OC)c1C | -23.7% (inactive) | 76.7
47 | Cc1cc(NC(=O)CSc2nc(C3CCCCC3)nc3ccccc23)no1 | -20.3% (inactive) | 110
48 | COc1ccc(Cl)c(NC(=O)NCCN2CCN(c3ccccc3)CC2)c1 | 1% (inactive) | 99.5
49 | Cc1ccc(S(=O)(=O)N2CCN(C(=O)N3CCOCC3)C2c2ccc(N(C)C)cc2)cc1 (stereo unspecified) | 0.7% (inactive) | 98
50 | CCOC(=O)c1c(N)c(C#N)nn1-c1ccccc1C(=O)OC | 30.5% (inactive) | 81
51 | Cc1cc(C)n(C(C)n2nc(C)cc2C)n1 | -9.9% (inactive) | 110
52 | CCCCCCn1c(CN2CCCC(C)C2)nc2c1c(=O)n(C)c(=O)n2C (stereo unspecified) | -10.6% (inactive) | 104
53 | Cc1cccc(NC(=O)c2ccc(S(=O)(=O)N(C)C)cc2)n1 | 4.5% (inactive) | 108
54 | Cn1cnnc1Sc1nc2c(c(=O)n(C)c(=O)n2C)n1Cc1ccccc1Cl | -1.6% (inactive) | 106
55 | COC(=O)Nc1ccc(S(=O)(=O)N2CCCCCC2)cc1 | 1.8% (inactive) | 100
56 | Cc1cc(=O)c2n(Cc3ccccc3Cl)nc[n+]2[nH]1 | 3% (inactive) | 97.2
57 | Cn1c(=O)[nH]c(=O)c2c1nc(Br)n2CCCSc1nc2ccccc2o1 | -18.5% (inactive) | 112
58 | Cc1ccc(C(=O)Nc2c(C(=O)N3CCOCC3)cnn2-c2ccccc2)cc1 | -0.9% (inactive) | 102
59 | COc1ccc(C(=O)NCCC(C)C)cc1S(=O)(=O)N1CCOCC1 | 0.6% (inactive) | 66.7

Row | Compound | inhibition of aggregation | nuclei count [%]
60 | O=C(NC1=NCCS1)c1ccc2c(c1)C(=O)N(Cc1ccco1)C2=O | 19.6% (inactive) | 96.6
61 | CCN(C(=O)c1cccs1)c1nnc(-c2ccncc2)s1 | -14.4% (inactive) | 104
62 | O=C(c1nn2cccnc2c1Cl)N1CCN(c2ccccc2)CC1 | -7.7% (inactive) | 80.1
63 | CC12CCC(C(=O)N3CCN(C(=O)C45CCC(C)(C(=O)O4)C5(C)C)CC3)(OC1=O)C2(C)C | -6.1% (inactive) | 108
64 | CSc1nnc(-c2ccccc2)n1C | -35.1% (inactive) | 111
65 | O=C(COC(=O)c1ccccc1C(=O)c1ccccc1)c1ccco1 | -2.3% (inactive) | 89.2
66 | CN(CC(=O)Nc1cccnc1)S(=O)(=O)c1cc(Cl)ccc1Cl | -7.7% (inactive) | 101
67 | O=C(CSc1n[nH]c(=O)[nH]c1=O)c1ccccc1 | 6.7% (inactive) | 82
68 | O=C(NCCCN1CCN(c2cccc(Cl)c2)CC1)c1ccc(N2CCCC2=O)cc1 | 11.5% (inactive) | 97.9
69 | CCN1C(=O)/C(=C/N(C)c2ccccc2)OC1=S | 12.1% (inactive) | 84.4
70 | Cc1nnc(SCC(=O)NCc2ccc3c(c2)OCO3)s1 | -12% (inactive) | 101
71 | Cc1cccc(NC(=O)CCCCCN2C(=O)c3ccccc3C2=O)n1 | -19.8% (inactive) | 103
72 | COc1ccc(-n2nc3cc(C)c(N)c(Br)c3n2)cc1 | 3.9% (inactive) | 59.9
73 | Cc1ccc(S(=O)(=O)N(CC(=O)N2CCC(C(N)=O)CC2)Cc2ccc(F)cc2)cc1 | -8.5% (inactive) | 91.9
74 | Cc1ccc(-n2c(C)cc3c2CCCC3=O)cc1 | -9.3% (inactive) | 88.9
75 | CC1CCCCC1NC(=O)COc1ccc(-n2cnnn2)cc1 (stereo unspecified) | 5.2% (inactive) | 81.6
76 | CSc1ccccc1NC(=O)CN(c1ccccc1)S(=O)(=O)N(C)C | 1.4% (inactive) | 96
77 | O=C(C1CCCO1)N1CCN(S(=O)(=O)c2ccccc2)CC1 (stereo unspecified) | 3.2% (inactive) | 86.5
78 | O=C(Nc1ccc2oc(=O)ccc2c1)c1cccnc1 | 4% (inactive) | 90.8
